Assay results published in PubChem BioAssay (NCI).
This is part of a sample that, as a whole, favours compounds with a hit. Of some 79,000 tested, about 15% had one in any assay. Rule as the data show it: active = growth inhibition above about 70%; inactive = the rest. Where a SMILES comes first, the peptide text is derived from it. The star is where a group is joined. Boc = CC(C)(C)OC(=O)*

Columns and labels:
[1] = NCI Yeast Anticancer Drug Screen. Data for the rad50 strain (AID 155);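 also: 0% = growth of vehicle-only cultures of the same strain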; settings: S. cerevisiae rad50 strain growth inhibition; at 50.0 µM; hits give high values
Procedure, shortened: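 Growth of the mutant yeast was measured after compound exposure and referenced to vehicle-treated cultures.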

[2] = NCI Yeast Anticancer Drug Screen. Data for the mec2-1 strain (AID 157); settings: S. cerevisiae mec2-1 strain, at 50.0 µM, hits give high values
Procedure, shortened: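 Using mec2-1 yeast: add compound, measure growth, express inhibition versus vehicle-treated cultures.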

[3] = NCI Yeast Anticancer Drug Screen. Data for the sgs1 mgt1 strain (AID 161);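 also: 0% = growth of cultures given vehicle only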; settings: S. cerevisiae sgs1 mgt1 strain, at 50.0 µM, hits give high values
Procedure, shortened: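 Growth of a repair-deficient yeast mutant was monitored after compound treatment and expressed as inhibition relative to vehicle-treated cultures.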

[4] = NCI Yeast Anticancer Drug Screen. Data for the cln2 rad14 strain (AID 165);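 also: 0% = growth equal to vehicle treated cultures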; settings: S. cerevisiae cln2 rad14 strain, at 50.0 µM, hits give high values
Procedure, shortened: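 Yeast strain cln2 rad14, bearing defects in cell cycle control and DNA repair, serves as the test system; values reflect growth inhibition compared with vehicle.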

[5] = NCI Yeast Anticancer Drug Screen. Data for the bub3 strain (AID 167); settings: S. cerevisiae bub3 mutant strain, at 50.0 µM, hits give high values
Procedure, shortened: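 Whole-cell yeast assay. The mutant strain was incubated with compounds, and growth inhibition was determined by comparison with vehicle-treated cells.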

[6] = NCI Yeast Anticancer Drug Screen. Data for the mlh1 rad18 strain (AID 175); settings: S. cerevisiae mlh1 rad18 strain growth inhibition; at 50.0 µM; hits give high values
Procedure, shortened: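 Steps: expose repair-defective yeast to compound; measure growth; express inhibition against vehicle-treated controls.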

Measured: growth inhibition

O=C1C=C(O)C(=C/C=C/C=C/c2c(O)cc(O)cc2O)C(O)=C1
inactive: [1] -12.4% | [2] -13.6% | [3] -2.65% | [4] 10.2% | [5] 6.65% | [6] -5.7%

CN(C)C1(C(=O)O)c2ccccc2-c2ccccc21
inactive: [1] 9.85% | [2] 10.6% | [3] 21.8% | [4] -3.45% | [5] 16.3% | [6] -3.3%

Cc1c(C)c(C)c(Br)c(C)c1C
inactive: [1] -6.7% | [2] -5.05% | [3] -14% | [4] -17.6% | [5] 1.15% | [6] 0.65%

CCCCCCCCCCN(CCCCCCCCCC)CC(O)c1cc(-c2ccc(Cl)cc2)nc2ccccc12 (stereo not given)
inactive: [1] 25.6% | [2] 17.1% | [3] 39.4% | [4] 31.2% | [5] 34.6% | [6] 50.2%

COc1ccccc1NC(=O)C(CC(C(=O)Nc1ccccc1OC)/C(C)=N/Nc1ccc([N+](=O)[O-])cc1[N+](=O)[O-])/C(C)=N/Nc1ccc([N+](=O)[O-])cc1[N+](=O)[O-] (stereo not given)
inactive: [1] 14.8% | [2] 4.95% | [3] 19.6% | [4] 10.6% | [5] 17.8% | [6] 32.4%

Cc1cc2nc3c(=O)[nH]c(=O)nc-3n(CCO)c2cc1C
inactive: [1] -0.5% | [2] 1.5% | [3] 8.6% | [4] -39.4% | [5] 6.15% | [6] -9.95%

NC(CCCCO)C(=O)O (stereo not given)
inactive: [1] -6.8% | [2] -35.8% | [3] 4.1% | [4] 23.1% | [5] -29.1% | [6] -15%

O=C(CCCCCC(=O)N1CC(CCl)c2ccc([N+](=O)[O-])cc21)N1CC(CCl)c2ccc([N+](=O)[O-])cc21 (stereo not given)
inactive: [1] -28.8% | [2] -39.8% | [3] -15.6% | [4] -4.5% | [5] -2.9% | [6] -55.4%

CC/C(=C\c1ccc(NC(C)=O)cc1)c1ccncc1
inactive: [1] -5.6% | [2] -16.6% | [3] 7.2% | [4] -0.85% | [5] -12.8% | [6] -4.6%

O=NN(CCCl)C(=O)/N=N/C(=O)N(CCCl)N=O
inactive: [1] 6.25% | [2] -38.9% | [3] -20.4% | [4] 15.2% | [5] -3.85% | [6] 20%

CCCCNS(=O)(=O)c1ccccc1
inactive: [1] 7.95% | [2] -18.1% | [3] -59.6% | [4] 9.65% | [5] 1.6% | [6] 20.4%

CC12CCC(=O)C=C1CCC1C2CCC2(C)C(C(=O)Cn3c(=O)[nH]cc(F)c3=O)CCC12 (stereo not given)
inactive: [1] 19.9% | [2] 1.85% | [3] 25.9% | [4] 8.85% | [5] 6.55% | [6] 11%

O=C1CSC(c2ccccc2[N+](=O)[O-])N1c1ccc(-n2c(-c3ccccc3)nc3ccccc3c2=O)cc1 (stereo not given)
inactive: [1] -8.95% | [2] -10.1% | [3] -4.05% | [4] -16.1% | [5] 13.3% | [6] 7.6%

N=C1CCCC1C(=S)SCCC(N)=O (stereo not given)
inactive: [1] -11.8% | [2] -30.2% | [3] -51.5% | [4] 6.8% | [5] -30.8% | [6] 6.15%

c1ccc(NCc2nc3ccccc3[nH]2)cc1
inactive: [1] -1.6% | [2] -7.55% | [3] -10.4% | [4] 24.3% | [5] 7.6% | [6] 1.15%

c1ccc(-c2cn3c(nc4ccccc43)c(-c3ccccc3)n2)cc1
inactive: [1] -44.6% | [2] -7.15% | [3] -29.1% | [4] -1.15% | [5] -4.3% | [6] -41.9%

CCCCS(=N)(=O)CC[C@H](N)C(=O)O (stereo not given in full)
inactive: [1] 2.3% | [2] -22.6% | [3] -25.1% | [4] -1.4% | [5] -47% | [6] -9.85%

Cc1nc2nn(C)cc2c(=O)n1/N=C/c1ccccc1
inactive: [1] -18.8% | [2] -35.5% | [3] -50.1% | [4] -5.9% | [5] -4.15% | [6] -37.4%

C[N+](C)([O-])Cc1ccccc1
inactive: [1] -12.9% | [2] -27.4% | [3] -19.4% | [4] -0.8% | [5] -5.2% | [6] -16.9%

CC[N+](CC)(CCO)CCCCCCCCCC[N+](CC)(CC)CCO
inactive: [1] 29.6% | [2] -4.15% | [3] 10.6% | [4] -15.3% | [5] -1.15% | [6] 9.2%

CN(C=O)/C=C/c1cc(O)ccc1O
inactive: [1] -0.95% | [2] -0.8% | [3] -1.6% | [4] -4.1% | [5] 7.7% | [6] 5.4%

CC(CCC(=O)O)C1CCC2C3CCC4CC(OC=O)CCC4(C)C3CC(=O)C12C (stereo not given)
inactive: [1] -5.9% | [2] -3.25% | [3] -12.8% | [4] 0.15% | [5] -1.6% | [6] -13.9%

N#CC(C#N)=C1c2ccccc2Sc2ccccc21
inactive: [1] -18.6% | [2] -0.35% | [3] -2.05% | [4] -21.3% | [5] -11.5% | [6] -22.2%

C=CCn1c(=O)n(CC=C)c(=O)n(CC=C)c1=O
inactive: [1] 7.4% | [2] 14.3% | [3] -5.35% | [4] -26.6% | [5] -10.3% | [6] -10.8%

C=CCNC(=O)OCCCl
inactive: [1] 6% | [2] -1.45% | [3] -9.6% | [4] 5.95% | [5] -4.5% | [6] 15.1%

O=C1CCCC2=C(N1)C(=O)C=CC2=O
inactive: [1] -2.55% | [2] 20.9% | [3] 17.1% | [4] 39.5% | [5] -0.2% | [6] -20.9%

CCCC(O)C(C)N (stereo not given)
inactive: [1] 4.3% | [2] -3.1% | [3] -2.9% | [4] -0.2% | [5] -2.25% | [6] -3.15%

NC(=O)Cc1c(F)c(F)c(F)c(F)c1F
inactive: [1] 9.95% | [2] -20.5% | [3] -0.95% | [4] 8.85% | [5] 28.8% | [6] 5.3%

CN(C)CC1CCCC/C1=N/OC(=O)c1ccc(Cl)cc1 (stereo not given)
inactive: [1] 0.15% | [2] 2.1% | [3] 10.9% | [4] 11.4% | [5] -4.6% | [6] 13.7%

CCCCCCCCCCCCCCCCOc1cccc(/C(=N/NS(C)(=O)=O)N2CCCCC2)c1
inactive: [1] -16.1% | [2] -30.6% | [3] -8.3% | [4] 1.75% | [5] -16.8% | [6] -5.5%

CN(C)c1ccc2c(c1)c1cc(N(C)C)ccc1n2Cc1ccccc1
inactive: [1] -2.05% | [2] -19.6% | [3] 12.2% | [4] -30.4% | [5] 1.95% | [6] -10.2%

O=C(c1ccccc1)C1C(c2ccccc2)N1C(=O)c1ccccc1 (stereo not given)
inactive: [1] 9.8% | [2] 16.4% | [3] 6.35% | [4] -1.3% | [5] 35.6% | [6] 12.9%

Cn1c2c(F)cccc2c(=O)c2c(O)cc3c(c21)C=CC(C)(C)O3
inactive: [1] -24.6% | [2] -22.2% | [3] -27.4% | [4] -17.9% | [5] -18.6% | [6] -19.7%

CC1=CC(C)(C)N=C2SC(c3ccc(Cl)cc3)=NN12
inactive: [1] 15.8% | [2] 7.25% | [3] 13.2% | [4] -5.8% | [5] 13.2% | [6] 10.6%

[Co].[O-]c1cccnc1C=Nc1ccccc1.[OH3+]
inactive: [1] 24.8% | [2] 31.6% | [3] 37.4% | [4] 30.9% | [5] 33.9% | [6] 21.9%

C=CCCCC1(c2ccccc2)C(=O)Oc2ccccc21 (stereo not given)
inactive: [1] 29.6% | [2] 2.55% | [3] -0.55% | [4] 15.6% | [5] 12.8% | [6] -2.75%

Cc1ccc(C)c(I)c1
inactive: [1] 7.2% | [2] -3.55% | [3] 6.1% | [4] -9.95% | [5] -2.55% | [6] 14.1%

Cc1cccc(NC(=S)NCCc2ccccn2)c1
inactive: [1] -6.85% | [2] -7.35% | [3] 17.9% | [4] -10.8% | [5] 12.7% | [6] 5.5%

CC(NC(=O)C(NC(=O)OC(C)(C)C)C(C)C)C(=O)N1CCCC1C(=O)O (stereo not drawn) (Boc-Val-Ala-Pro-OH; configuration not given here)
inactive: [1] -38.4% | [2] -52.5% | [3] -41% | [4] -28.7% | [5] -20.6% | [6] -38.4%

Cc1nn(C(=O)c2ccccc2O)c2c1C(c1ccccc1)SC(N)=N2 (stereo not given)
inactive: [1] 16.6% | [2] 17.6% | [3] 25.2% | [4] -5.25% | [5] 30.9% | [6] 9.3%
